From PubChem
ELG1 repair inh – blocks ELG1-dependent DNA repair in HEK293T cells; HEK293T ELG1-luciferase reporter, luminescence, 16 h; DNA damage induced by 5-fluorouridine; Potency, µM (top dose mostly 46.1 µM), usual class: inhibitors; AID 504467; actives 2.3% (n = 330,000); also: nearly all actives have a fitted effect of over 55% in size
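Luminescence from the luciferase reporter, measured 30 min after ONE-Glo reagent at room temperature, was the read-out. Beforehand, 2,000 cells per well were exposed for 16 hr at 37 °C to 5-fluorouridine together with compound or vehicle.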
DT40 TDP1 no CPT – qHTS for Inhibitors of human tyrosyl-DNA phosphodiesterase 1 (TDP1): qHTS in cells in absence of CPT; DT40 Tdp1-/- hTDP1 cells, no CPT, ATP luminescence, 48 h; Potency, µM (series often up to 46.2 µM), actives largely listed as inhibitors; actives 15% (n = 420,000); AID 686978, 2013; also: nearly all actives have a fitted effect of over 55% in size
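Cells were dispensed at 400 per well, compounds added by pin tool, plates incubated ≥48 hr at 37 °C, then CellTiter-Glo added for 30 min at room temperature before luminescence reading. Line: DT40 Tdp1-/- complemented with hTDP1; camptothecin omitted.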
RORg inh – blocks mouse ROR gamma transcriptional activity; actives 5.4% (n = 310,000); Drosophila S2 Gal4-RORgamma UAS-luciferase reporter, 20 h; P51450; Potency, µM (series often up to 53.6 µM), hits mostly inhibitors; also: nearly all actives have a fitted effect of over 60% in size
Target sequence (P51450 whole entry, looked up, the tested form may be a part): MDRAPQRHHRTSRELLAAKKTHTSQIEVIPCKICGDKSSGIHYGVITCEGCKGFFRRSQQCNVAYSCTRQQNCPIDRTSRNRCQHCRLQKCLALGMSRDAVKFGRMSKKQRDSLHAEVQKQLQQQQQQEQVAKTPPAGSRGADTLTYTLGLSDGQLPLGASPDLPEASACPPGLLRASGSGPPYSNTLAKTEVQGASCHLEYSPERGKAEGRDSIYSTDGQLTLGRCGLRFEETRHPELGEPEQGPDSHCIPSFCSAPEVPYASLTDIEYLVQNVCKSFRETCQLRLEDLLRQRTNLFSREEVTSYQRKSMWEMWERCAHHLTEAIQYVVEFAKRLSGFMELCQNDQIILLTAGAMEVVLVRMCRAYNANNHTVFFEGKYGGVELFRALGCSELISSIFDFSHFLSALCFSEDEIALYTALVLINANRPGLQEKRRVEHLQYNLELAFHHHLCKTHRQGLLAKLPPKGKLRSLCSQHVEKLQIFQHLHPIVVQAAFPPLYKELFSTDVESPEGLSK
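Using a luciferase readout, inhibitors were identified by reduced reporter activity in Drosophila cells coexpressing a copper-inducible Gal4–ROR gamma fusion and UAS-driven Photinus luciferase, incubated 20 hr after 700 uM copper sulfate.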
Gal4-VP16 FLuc – Gal4-VP16 reporter inhibition counter-screen | Drosophila S2 Gal4-VP16 UAS-luciferase, luminescence, 20 h | Potency, µM (doses to about 53.6 µM), hits mostly inhibitors | actives 3.5% (n = 310,000) | AID 2546;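 also: Gal4-VP16 expression switched on by copper sulfate through the metallothionein promoter; nearly all actives have a fitted effect of over 50% in size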
TDP1 cell CPT – growth inhibition of DT40 Tdp1-/-;hTDP1 cells with camptothecin (screen for TDP1 inhibitors) | Potency, µM (titrated, usually from 46.2 µM), actives largely listed as inhibitors | chicken DT40 Tdp1-/-;hTDP1 cells + 20 nM CPT, ATP luminescence, 48 h | actives 12% (n = 420,000); also: nearly all actives have a fitted effect of over 55% in size
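Cell growth measured by CellTiter-Glo luminescence after a minimum 48 h, 37 C compound exposure with 20 nM CPT in Tdp1-knockout DT40 cells stably expressing hTDP1, seeded 400/well; qHTS titration format.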
ALOX12 inh – ALOX12 (human) lipoxygenase inhibition; Potency, µM (doses to about 108 µM), hits mostly inhibitors; AID 1671190; P18054; purified 12hLO, xylenol orange hydroperoxide absorbance; actives 1.1% (n = 580,000)
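Purified human 12hLO at 150 nM in 25 mM Hepes, 0.01% Triton X-100, pH 7.0, preincubated 15 min at room temperature with compound. Reaction started with 40 uM arachidonic acid, 30 min at room temperature. Hydroperoxide measured by Fe-xylenol orange, 573/405 nm absorbance ratio.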
Numbers stand for hits; ! = not confirmed by another sample; [ ] = dose if it differs, or a comment. An excerpt weighted towards active compounds, which were near 15% of everything screened. Calls follow the shape of the dose curve; as a rule, active = well fitted curve in the direction sought with a large enough effect; inconclusive = small, poorly fitted or top-dose-only effect, or another doubt; inactive = no such curve, though single readings can be large; an effect the other way counts as inactive or inconclusive.

For CCc1c(CN2CCN(c3ccc(F)cc3)CC2)csc1C the results were DT40 TDP1 no CPT inconclusive, TDP1 cell CPT inconclusive and ALOX12 inh 44.7µM!.
CN(CC1CCOCC1)C(=O)c1c(F)cccc1Cl was read as ALOX12 inh inactive.
For CN(C)[C@@H]1CCC[C@H]1OC(=O)C(c1ccccc1)c1ccccc1 the results were ELG1 repair inh inactive, DT40 TDP1 no CPT inconclusive, RORg inh inactive, Gal4-VP16 FLuc inactive, TDP1 cell CPT inactive and ALOX12 inh inactive.
For CCc1ccc(-n2c(SCC(=O)c3ccc4c(c3)NC(=O)CO4)nc3ccccc3c2=O)cc1 the results were ELG1 repair inh inconclusive, DT40 TDP1 no CPT 21µM, RORg inh 2.5µM, Gal4-VP16 FLuc inactive, TDP1 cell CPT inconclusive and ALOX12 inh inactive.
`c1ccc(CN2CCC[C@H]2c2nc(-c3ccc(OC4CCCCC4)nc3)no2)nc1` gave ALOX12 inh inactive.
Screening Cc1ccc2cc(CCC(=O)NCCCN3CCCC3=O)c(=O)[nH]c2c1 returned ALOX12 inh inactive.
For C/C(=N\NC(N)=S)C1(C)CCCCC1 the results were ELG1 repair inh inactive, DT40 TDP1 no CPT 13µM, RORg inh 3.5µM, Gal4-VP16 FLuc 8.9µM, TDP1 cell CPT inconclusive and ALOX12 inh inconclusive.
For CCOC(=O)CNC(=O)CSc1nnc(NC(=O)c2ccc(C)cc2)s1 the results were ELG1 repair inh inconclusive, DT40 TDP1 no CPT inactive, RORg inh 5.6µM, Gal4-VP16 FLuc 6.3µM, TDP1 cell CPT inactive and ALOX12 inh inactive.
Screening CCn1c(SCc2cccc(Br)c2)nnc1-c1nonc1NC(C)=O returned DT40 TDP1 no CPT 23.1µM, TDP1 cell CPT 18.4µM and ALOX12 inh inactive.
Screening CC(C)c1ccc(NC(=O)c2cnc(N3CCOCC3)c3ccccc23)cc1 returned ALOX12 inh inactive.
Screening CN(C)C(=O)NCc1cc2n(n1)CCN(Cc1cn[nH]c1-c1ccccc1)C2 returned ALOX12 inh inactive.
For FC(F)(F)c1cnc(-c2cnc(-c3ccccn3)nc2)c(Cl)c1 the results were ELG1 repair inh inconclusive, DT40 TDP1 no CPT inconclusive, RORg inh 5.6µM, Gal4-VP16 FLuc inactive, TDP1 cell CPT inconclusive and ALOX12 inh inactive.
Screening Cc1ccc(C)c(C(=O)CSc2nnnn2-c2cccnc2)c1 returned ELG1 repair inh inactive, DT40 TDP1 no CPT 16.4µM, RORg inh inactive, Gal4-VP16 FLuc inactive, TDP1 cell CPT inactive and ALOX12 inh inactive.
COc1cc(-c2nnc3n2N=C(c2ccccc2)CS3)cc(OC)c1OC was read as ELG1 repair inh 9.2µM, DT40 TDP1 no CPT 1.5µM, RORg inh inactive, Gal4-VP16 FLuc inactive, TDP1 cell CPT 1.5µM and ALOX12 inh inconclusive.
Screening C=CCC1(O)CC(C)N(C)CC1C (stereo not drawn) returned ALOX12 inh inactive.
CC(C)(C)NC(=O)C(c1cccc2ccccc12)n1c(=O)c(-c2ccccc2)nc2ccccc21 (stereo not drawn) was read as DT40 TDP1 no CPT 0.13µM, TDP1 cell CPT 21µM and ALOX12 inh inactive.
Screening Cc1nn(-c2ccccn2)c(C)c1Oc1ccccc1O returned ELG1 repair inh inactive, DT40 TDP1 no CPT inactive, RORg inh inactive, Gal4-VP16 FLuc inactive, TDP1 cell CPT inactive and ALOX12 inh inactive.
For Cc1ccc(N(CN2CCCC2=O)C(=O)c2ccccc2)cc1 the results were ELG1 repair inh inactive, DT40 TDP1 no CPT 13µM, RORg inh inactive, Gal4-VP16 FLuc inactive, TDP1 cell CPT 13µM and ALOX12 inh inactive.
`O=C(c1ccccc1F)N1CCCN(c2cc(-c3ccccc3)[nH]n2)CC1` gave ALOX12 inh inactive.
Screening O=C(Cn1nc(C(=O)O)c2ccccc2c1=O)NC(=O)c1ccc(Cl)cc1 returned ALOX12 inh inactive.
For CCN1CCc2c(C#N)c(N3CCCCC3)nc(NCc3ccccc3)c2C1 the results were DT40 TDP1 no CPT 16.4µM, RORg inh inconclusive, Gal4-VP16 FLuc inactive, TDP1 cell CPT 20.6µM and ALOX12 inh inconclusive.
For COC(=O)Cn1c(=NC(=O)c2cc(OC)cc(OC)c2)sc2cc(OC)ccc21 the results were ELG1 repair inh inconclusive, DT40 TDP1 no CPT inconclusive, RORg inh inconclusive, Gal4-VP16 FLuc inactive, TDP1 cell CPT inconclusive and ALOX12 inh inactive.
Screening CCN(CCc1ccncc1)S(=O)(=O)c1cc(N2C(=O)CCS2(=O)=O)ccc1OC returned ALOX12 inh inactive.
COc1ccc2[nH]c(C)c(C(=O)CN3CCc4cc(OC)c(OC)cc4C3)c2c1 was read as ELG1 repair inh inconclusive, DT40 TDP1 no CPT 18µM, RORg inh inactive, Gal4-VP16 FLuc inactive, TDP1 cell CPT 16µM and ALOX12 inh inactive.
Cc1nc(CN2CCOC3(CCN(Cc4ccccc4Cl)CC3)C2=O)cs1 was read as ALOX12 inh inactive.
Screening O=C(CSc1nc2ccccc2c(=O)n1Cc1ccco1)c1ccc(F)cc1 returned ELG1 repair inh inconclusive, DT40 TDP1 no CPT 23µM, RORg inh inactive[10 µM], Gal4-VP16 FLuc inconclusive, TDP1 cell CPT 12µM and ALOX12 inh inactive.
CC1CCCN(S(=O)(=O)c2ccc(-c3nc(C#N)c(NCCCN(C)C)o3)cc2)C1 (stereo not drawn) was read as ALOX12 inh inactive.
CCc1ccc(C(=O)c2cn(CC(=O)Nc3cccc(OC)c3)c3ccc(OC)cc3c2=O)cc1 was read as DT40 TDP1 no CPT 23.1µM, TDP1 cell CPT inconclusive and ALOX12 inh inactive.
Cc1ccc(NCc2ccc([N+](=O)[O-])s2)cc1 was read as ELG1 repair inh inactive, DT40 TDP1 no CPT inactive, RORg inh inactive, Gal4-VP16 FLuc inactive, TDP1 cell CPT inactive and ALOX12 inh inconclusive.
`COc1ccccc1N(C)S(=O)(=O)c1ccc(C(=O)NC(C)(C)C)cc1` gave ELG1 repair inh inconclusive, DT40 TDP1 no CPT inactive, RORg inh inactive, Gal4-VP16 FLuc inactive, TDP1 cell CPT inactive and ALOX12 inh inactive.
Screening Nc1ccc2cc(S(=O)(=O)O)cc(S(=O)(=O)O)c2c1 returned ALOX12 inh inactive.
For Cn1cc(CC(=O)N2CCC(NC(=O)C3CC3)CC2)c2ccccc21 the results were ALOX12 inh inactive.
For CCOc1ccc(NC(=O)CN(C)C(=O)c2cn(-c3ccccc3)nc2-c2cccs2)cc1OCC the results were ELG1 repair inh 21µM, DT40 TDP1 no CPT inconclusive, RORg inh inactive, Gal4-VP16 FLuc inactive, TDP1 cell CPT 18µM and ALOX12 inh inactive.
Screening COc1cc2nc(N(C)C)nc(N)c2cc1OC returned ELG1 repair inh inactive, DT40 TDP1 no CPT 26µM, RORg inh inactive, Gal4-VP16 FLuc inactive, TDP1 cell CPT inconclusive and ALOX12 inh inconclusive.
